Only some compounds are listed: those with a hit (about 10% of all), similar ones and a draw of the others.
GPT2 inh – blocks human glutamate pyruvate transaminase 2; AID 1671188; Potency, µM (highest dose often 57.7 µM), without a hit: at the top dose activity change, negative = inhibition, usual class: inhibitors; 100,000 tested, 0.25% active; Recombinant GPT2, coupled pyruvate oxidase/HRP Amplex Red fluorescence; note: nearly all actives have a fitted effect of over 60% in size
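Fluorescence of coupled pyruvate oxidase/HRP/Amplex Red system (50uM Amplex, 30 min, dark) reports pyruvate formed by GPT2. Enzyme reaction: 10ng/uL GPT2, 2mM L-alanine, 250uM a-KG, 30 min room temperature, pH 7.5; 50uM AOA control.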
Luciferase inh – Photinus pyralis luciferase inhibition; 76,000 tested, 2.5% active; Potency, µM (doses to about 115 µM), actives largely listed as inhibitors; purified P. pyralis luciferase, luminescence, biochemical; note: nearly all actives have a fitted effect of over 65% in size
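Purified P. pyralis luciferase (10nM final) in 50mM Tris acetate pH 7.5, 10mM Mg acetate, 0.01% Tween-20, 0.05% BSA with 10uM D-luciferin and 10uM ATP. Compounds titrated qHTS. Luminescence imaged on CCD.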
NPR1 antag – antagonists of human natriuretic peptide receptor Npr1. Potency, µM (highest dose often 46.3 µM), without a hit: top-dose activity change, negative = inhibition, most hits filed as inhibitors. HEK293 hNpr1 GloSensor cGMP, ANP-stimulated luminescence. AID 1347048. 76,000 tested, 1.6% active. P16066; calls by dose curve; note: nearly all actives have a fitted effect of over 60% in size
Target sequence (P16066 whole entry, looked up): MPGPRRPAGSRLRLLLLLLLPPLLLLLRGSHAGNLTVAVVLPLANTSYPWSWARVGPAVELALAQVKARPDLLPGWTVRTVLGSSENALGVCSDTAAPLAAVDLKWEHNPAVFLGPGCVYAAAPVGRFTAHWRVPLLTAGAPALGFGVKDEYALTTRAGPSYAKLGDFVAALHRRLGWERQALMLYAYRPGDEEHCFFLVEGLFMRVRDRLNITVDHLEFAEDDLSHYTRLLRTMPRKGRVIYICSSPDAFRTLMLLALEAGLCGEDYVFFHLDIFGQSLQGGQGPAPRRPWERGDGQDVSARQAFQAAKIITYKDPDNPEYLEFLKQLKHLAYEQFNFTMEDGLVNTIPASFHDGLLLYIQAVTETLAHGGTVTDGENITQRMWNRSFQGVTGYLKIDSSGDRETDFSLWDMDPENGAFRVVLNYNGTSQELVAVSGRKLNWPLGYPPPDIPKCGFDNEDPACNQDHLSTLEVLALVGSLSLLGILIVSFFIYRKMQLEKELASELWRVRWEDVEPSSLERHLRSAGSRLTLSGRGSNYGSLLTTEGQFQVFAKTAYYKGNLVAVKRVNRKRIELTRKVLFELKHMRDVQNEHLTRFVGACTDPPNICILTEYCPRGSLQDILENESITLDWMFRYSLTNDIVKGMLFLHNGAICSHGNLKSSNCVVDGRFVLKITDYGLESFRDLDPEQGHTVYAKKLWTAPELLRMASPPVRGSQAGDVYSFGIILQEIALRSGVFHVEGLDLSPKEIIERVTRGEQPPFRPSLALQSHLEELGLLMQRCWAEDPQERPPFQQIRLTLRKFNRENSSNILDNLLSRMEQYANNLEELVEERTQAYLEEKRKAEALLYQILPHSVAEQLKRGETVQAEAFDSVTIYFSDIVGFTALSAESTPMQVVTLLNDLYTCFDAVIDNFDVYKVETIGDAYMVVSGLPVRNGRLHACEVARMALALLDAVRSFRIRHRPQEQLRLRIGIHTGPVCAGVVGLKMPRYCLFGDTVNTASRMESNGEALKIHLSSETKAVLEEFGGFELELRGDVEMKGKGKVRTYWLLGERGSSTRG
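HEK293 cells stably expressing human Npr1 and cGMP GloSensor pGS-40F, loaded 2 h with 2% GloSensor reagent, given compound 30 min at room temperature. Luminescence read before and 20 min after 0.1 nM hNppA.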
HEK cytotox – HEK 293 cell cytotoxicity; HEK 293 viability, ATP luminescence (CellTiter-Glo), 48-72 h; Potency, µM (top dose mostly 115 µM), without a hit: top-dose activity change, negative = cytotoxicity, actives largely listed as inhibitors; 94,000 tested, 6.6% active; AID 1345083; note: nearly all actives have a fitted effect of over 60% in size
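250 HEK 293 cells/well; compound by pintool; incubated 48 or 72 hr at 37 degree Celsius; CellTiter-Glo added, 10 min RT, luminescence imaged.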
NIH3T3 tox – NIH 3T3 cell cytotoxicity; 94,000 tested, 4.3% active; Potency, µM (series often up to 96.7 µM), without a hit: at the highest dose activity change, negative = cytotoxicity, hits mostly inhibitors; NIH 3T3 viability, CellTiter-Glo ATP luminescence, 48-72 h; AID 1345082; note: nearly all actives have a fitted effect of over 55% in size
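Cells were seeded at 400 per well, treated with pin-transferred compound, and kept 48 or 72 hr at 37 °C before CellTiter-Glo addition and luminescence imaging of cellular ATP.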
Active calls of the source: *; ! = repeats disagree; [ ] = remark or other dose. Unless noted, calls come from the whole dose curve; as a rule, active = well fitted curve in the direction sought with a large enough effect; inconclusive = small, poorly fitted or top-dose-only effect, or another doubt; inactive = no such curve, though single readings can be large; an effect the other way counts as inactive or inconclusive. % is set by controls: 0 for no effect and ±100 for the full control effect; potency is the fitted concentration of half-maximal effect.

Results for CC1(C)[C@H](Cc2cc(CC3CCCCC3)on2)C[C@@H]1NC(=O)c1ccco1 ?
GPT2 inh: inconclusive; Luciferase inh: inactive; NPR1 antag: inconclusive; HEK cytotox: 25.1µM*; NIH3T3 tox: 70.8µM*

How did CC(C)(C)c1cc(C[C@H]2CNCC[C@H]2CC(=O)Nc2ccccc2)no1 do in these assays?
GPT2 inh: 0.8%[88.5 µM]; Luciferase inh: inactive; NPR1 antag: -16.5%[70.6 µM]; HEK cytotox: inconclusive; NIH3T3 tox: 112µM*

What do the screens show for `COC1CCOC2(CCN(C(=O)c3ccsc3)CC2)C1` (centres undefined)?
GPT2 inh: inactive; Luciferase inh: inactive; NPR1 antag: -2.2%; HEK cytotox: 1.3%; NIH3T3 tox: -9.1%

Results for O=C(Nc1ccc(-c2nnc3n2CCCC3)cc1)c1cc(-c2ccccc2)n[nH]1 ?
GPT2 inh: inactive; Luciferase inh: inactive; NPR1 antag: -14.6%; HEK cytotox: -2.9%; NIH3T3 tox: -33.4%

Results for O=C(Nc1ccccc1Cl)c1cnc2ccc(C3CCNCC3)cn12 ?
GPT2 inh: 0.6%

How did CCOC(=O)N1CCC(N2CCCCC(N)C2)CC1 (centres undefined) do in these assays?
GPT2 inh: -8.8%; Luciferase inh: inactive; NPR1 antag: -0.1%; HEK cytotox: inactive; NIH3T3 tox: -2.4%

How did CCc1ccc(C(=O)N2CCC3(CC2)N=C(c2ccc(C)cc2)NO3)cc1 do in these assays?
GPT2 inh: inactive; Luciferase inh: 39.8µM*; NPR1 antag: inconclusive; HEK cytotox: inconclusive; NIH3T3 tox: -39.9%

What do the screens show for `COc1ccc(-c2cc(N3CCCN(C(=O)c4ccc(Cl)cc4)CC3)n[nH]2)cc1`?
GPT2 inh: -4.7%; Luciferase inh: inactive; NPR1 antag: 0.0%; HEK cytotox: inconclusive; NIH3T3 tox: -17.4%

How did COc1ccc(NC(=O)O[C@@H]2C=C[C@H](c3c(C)nn(-c4ccc(F)cc4)c3C)C2)cc1 do in these assays?
GPT2 inh: -3.3%[88.5 µM]; Luciferase inh: inconclusive; NPR1 antag: -29.6%[70.6 µM]; HEK cytotox: inconclusive; NIH3T3 tox: inconclusive

Results for COc1ccc(CCNC(=O)CC(c2ccccc2OC)c2c[nH]c3ccccc23)cc1OC (centres undefined) ?
GPT2 inh: inactive; Luciferase inh: inactive; NPR1 antag: -27.3%; HEK cytotox: inconclusive; NIH3T3 tox: inconclusive

What do the screens show for `O=C1NCCCCCCN(S(=O)(=O)c2ccc3c(c2)CCC3)[C@H]2CCCC[C@@H]12`?
GPT2 inh: inactive; Luciferase inh: inactive; NPR1 antag: 2.7%; HEK cytotox: inconclusive; NIH3T3 tox: -27.1%

How did CC1=C(C(=O)NC(C)(C)C)C(c2ccc(Cl)cc2)N2C(CC(=O)N3CCCC3)=CSC2=N1 (centres undefined) do in these assays?
GPT2 inh: inactive; Luciferase inh: inactive; NPR1 antag: -17.1%; HEK cytotox: inconclusive; NIH3T3 tox: 44.7µM*

Results for Cc1noc2c(NCCN(C)C)cc(-c3cccc(C(F)(F)F)c3)nc12 ?
GPT2 inh: -13.3%[88.5 µM]; Luciferase inh: inactive; NPR1 antag: 4.9%[70.6 µM]; HEK cytotox: 31.6µM*; NIH3T3 tox: 31.6µM*

How did Fc1ccc(CNC[C@H]2Cn3cc(-c4ccccc4)nc3CO2)cc1 do in these assays?
GPT2 inh: inactive; Luciferase inh: inactive; NPR1 antag: -9.8%[70.6 µM]; HEK cytotox: inconclusive; NIH3T3 tox: inconclusive

How did Oc1ccccc1CNC1(Cc2cc(-c3ccccc3)on2)COC1 do in these assays?
GPT2 inh: inactive; Luciferase inh: inactive; NPR1 antag: -4.0%[70.6 µM]; HEK cytotox: -21.4%[172 µM]; NIH3T3 tox: inconclusive

What do the screens show for `Cc1ccc(S(=O)(=O)N[C@H]2CO[C@H]3[C@@H]2OC[C@@H]3Nc2nccc(C(C)(C)C)n2)cc1`?
GPT2 inh: -5.7%[88.5 µM]; Luciferase inh: inconclusive; NPR1 antag: 3.55µM*; HEK cytotox: 25.1µM*; NIH3T3 tox: inconclusive

What do the screens show for `COc1ccccc1Nc1ccnc(N2CCN(C(=O)c3ccccc3C)CC2)n1`?
GPT2 inh: inactive; HEK cytotox: 44.7µM*; NIH3T3 tox: inconclusive

How did COc1cccc(NC(=O)CC2CCCN(c3cnn(CC4CC4)c(=O)c3)C2)c1 (centres undefined) do in these assays?
GPT2 inh: -4.1%; Luciferase inh: inactive; NPR1 antag: -0.7%; HEK cytotox: inconclusive; NIH3T3 tox: inconclusive

What do the screens show for `O=C(c1ccc(F)cc1)N1CCC(Cc2nc(C3CCOCC3)no2)CC1`?
GPT2 inh: 2.3%; Luciferase inh: inactive; NPR1 antag: inconclusive; HEK cytotox: inconclusive; NIH3T3 tox: inconclusive

What do the screens show for `NCCc1noc(-c2cccnc2)n1`?
GPT2 inh: inactive; Luciferase inh: inactive; NPR1 antag: -2.3%; HEK cytotox: 0.6%; NIH3T3 tox: -6.4%

How did O=C(N[C@H]1CO[C@H]2[C@@H]1OC[C@@H]2Nc1nccc(-c2ccc(-c3ccccc3)cc2)n1)c1ccccc1 do in these assays?
GPT2 inh: -3.1%; Luciferase inh: inactive; NPR1 antag: inconclusive; HEK cytotox: 10µM*; NIH3T3 tox: inconclusive

How did O=C(c1cccnc1)N1CC[C@H](c2nnc(-c3cccnc3)o2)C1 do in these assays?
GPT2 inh: inactive; Luciferase inh: inactive; NPR1 antag: -0.3%[70.6 µM]; HEK cytotox: -10.2%[172 µM]; NIH3T3 tox: inactive

How did COCc1ccc2c(c1)c(OC(C)(C)C(=O)N1CCN(C)CC1)nn2Cc1ccccc1 do in these assays?
GPT2 inh: -5.9%[88.5 µM]; Luciferase inh: inactive; NPR1 antag: -24.5%[70.6 µM]; HEK cytotox: inconclusive; NIH3T3 tox: inconclusive

Results for Cc1ccc2c(n1)O[C@@H](COCc1ccccc1)CN(Cc1cccs1)C2=O ?
GPT2 inh: 3.3%[27.3 µM]; HEK cytotox: 31.6µM*; NIH3T3 tox: 25.1µM*

How did CCCCCC(=O)Nc1ccc([C@H]2OCC(=O)N(Cc3nccn3C)[C@@H]2CO)cc1 do in these assays?
GPT2 inh: -17.0%[88.5 µM]; Luciferase inh: 70.8µM*; NPR1 antag: 9.5%[70.6 µM]; HEK cytotox: -14.9%[172 µM]; NIH3T3 tox: -18.1%[174 µM]

What do the screens show for `CC(C)(C)c1cccc(CN2CCC3(CCNCC3)C2)c1O`?
GPT2 inh: -10.8%; Luciferase inh: inactive; NPR1 antag: 4.6%; HEK cytotox: 22.4µM*; NIH3T3 tox: 22.4µM*

What do the screens show for `c1ccc(-c2nc(-c3ccc(OC4CNC4)cc3)no2)cc1`?
GPT2 inh: inactive; Luciferase inh: 3.98µM*; NPR1 antag: inconclusive; HEK cytotox: inconclusive; NIH3T3 tox: 15.8µM*

Results for COc1ccc2[nH]c(C[C@@H]3C[C@@H](C(C)C)[C@H](CNC(=O)c4cnccn4)C=C3C)nc2n1 ?
GPT2 inh: 2.9%[88.5 µM]; Luciferase inh: inactive; NPR1 antag: -21.7%[70.6 µM]; HEK cytotox: 63.1µM*; NIH3T3 tox: 100µM*

Screens from PubChem BioAssay.
